Experimental data as given in PubChem BioAssay (Tox21).
Records with an inconclusive call do not appear. Entries that show only a call come without a potency. Activity calls are given as the source filed them. Calls come from the whole dose curve; as a rule, active = well fitted activation curve with a large enough effect in the repeat runs; inconclusive = weak or mixed curves; inactive = flat fitted curve, though single readings scatter.

Assay: Caspase-3/7 induction in HepG2 cells by small molecules, qHTS assay (AID 1346978); note: nearly all actives have a fitted effect of over 15% in size
Details: HepG2 caspase-3/7 activation, Caspase-Glo luminescence, 17 h; series mostly up to 92.4 µM
Source text: National Center for Advancing Translational Sciences [NCATS] NIH Chemical Genomics Center [NCGC] U.S. Environmental Protection Agency [EPA] National Institutes of Environmental Health Sciences [NIEHS] National Toxicology Program [NTP] Assay overview: Apoptosis is a process of programmed cell death and plays a central role in the development of multicellular organisms. It is a highly regulated process and induces cell death by activating caspases, which are the members of cysteine aspartic acid-specific protease (caspase) family. Caspases involved in apoptosis are classified by their mechanism of action as initiator caspases (caspase-2, -8, -9 and -10) and executioner caspases (caspase-3, -6, and -7). Inhibition of apoptosis results in number of cancers, autoimmune diseases, inflammatory diseases and viral infection. To identify small molecule compounds that induce apoptosis, a homogeneous, luminescent Caspase-Glo 3/7 assay was used. Wild type HepG2 cells were used to screen Tox21 libraries for identifying caspase-3/7 activity inducers.
Assay Protocol Summary: HepG2 cells were dispensed at 2,000 per well in 5uL of culture medium into white solid bottom 1536-well plates (Corning Life Sciences, Corning, NY) using a Multidrop Combi (Thermo Scientific, Waltham, MA) dispenser. The assay plates were incubated at 37 C and 5% CO2 for 5hr, and then 23nL of compounds dissolved in DMSO and positive control were transferred using a Pintool station (Wako, San Diego, CA). The assay plates were incubated at 37C and 5% CO2 for 17hr. For caspase-3/7 activity read, 4uL of Caspase-Glo 3/7 reagent (Promega Corporation, Madison, WI) was added to each well of the assay plates using Flying Reagent Dispenser (FRD, Aurora Discovery, San Diego, CA) and incubated the assay plates at room temperature for 30min. The luminescence signal was quantified using a ViewLux plate reader (Perkin Elmer, Shelton, CT).
Potency is the fitted concentration of half-maximal effect.

Row | SMILES | Potency
1 | O=C(c1ccc(F)cc1)C1CCN(CCn2c(=O)[nH]c3ccccc3c2=O)CC1 | inactive
2 | COC(=O)C1=C(C)NC(C)=C(C(=O)OCC(C)C)C1c1ccccc1[N+](=O)[O-] (stereo not given) | inactive
3 | CCCCCCCCCCCCCCCS(=O)(=O)Oc1ccccc1 | inactive
4 | Nc1ccc2cc(S(=O)(=O)O)cc(O)c2c1N=Nc1ccccc1C(F)(F)F | inactive
5 | O=c1[nH]sc2cc(Cl)ccc12 | inactive
6 | Cc1cc2c(cc1C(F)(F)F)N(C(=O)Nc1ccc(Oc3cccnc3C)nc1)CC2 | inactive
7 | N#CC1(c2ccc(F)cc2)CCC(=O)CC1 | inactive
8 | CCCC1O[C@@H]2C[C@H]3[C@@H]4CCC5=CC(=O)C=C[C@]5(C)[C@H]4[C@@H](O)C[C@]3(C)[C@]2(C(=O)CO)O1 (stereo not given in full) | inactive
9 | Clc1ccccc1C(c1ccccc1)(c1ccccc1)n1ccnc1 | inactive
10 | CCCCCCCCCCC=O | inactive
11 | CCCCCOC(=O)CCCC | inactive
12 | CN1CCC(Nc2ncc3ncnc(Nc4ccc(F)c(Cl)c4)c3n2)CC1 | inactive
13 | O=c1[nH]sc2ccccc12 | inactive
14 | NC(=O)NS(=O)(=O)c1ccc(N)cc1 | inactive
15 | O=S1(=O)CC(Cl)(Cl)C(Cl)(Cl)C1 | inactive
16 | COc1ccc(-c2ccc3cc(C(=O)O)ccc3c2)cc1C12CC3CC(CC(C3)C1)C2 | inactive
17 | CCC(N)(CO)CO | inactive
18 | Cc1oc(-c2ccccc2)nc1CCC(=O)c1ccc(CC2SC(=O)NC2=O)cc1 (stereo not given) | inactive
19 | c1ccc(CSCc2ccccc2)cc1 | inactive
20 | CN(C)[C@@H]1C(=O)C(C(N)=O)=C(O)[C@@]2(O)C(=O)C3=C(O)c4c(O)cccc4C[C@H]3C[C@@H]12 | inactive

Row | SMILES | Potency
21 | COC(=O)c1cc(Cl)ccc1OC | inactive
22 | N#CSc1ccc(N)c([N+](=O)[O-])c1 | inactive
23 | CC(=O)OCC(C)OC(C)=O (stereo not given) | inactive
24 | O=C1c2ccccc2Cc2ccccc21 | inactive
25 | NNc1nc(-c2ccc([N+](=O)[O-])cc2)cs1 | inactive
26 | CNC(=O)c1ccccc1 | inactive
27 | CCCC/C=C/CCCCO | inactive
28 | CCCC(c1cc(C(C)(C)C)c(O)cc1C)c1cc(C(C)(C)C)c(O)cc1C | 24.6 µM (active)
29 | COc1ccc(C(=O)/C(Br)=C\C(=O)O)cc1 | inactive
30 | Cc1onc(-c2ccccc2Cl)c1C(=O)N[C@@H]1C(=O)N2[C@@H]1SC(C)(C)[C@@H]2C(=O)O | inactive
31 | Cc1nc(-c2ccc3c(c2)CCN(CCC2CCC(NC(=O)/C=C/c4ccc(F)cc4)CC2)CC3)no1 (stereo not given) | inactive
32 | O=[N+]([O-])c1ccccc1Nc1ccccc1 | inactive
33 | S=c1[nH]c2ccccc2s1 | inactive
34 | O=C(O)c1cc(O)c2c(c1)C(=O)c1cccc(O)c1C2=O | inactive
35 | CC(C)(C)C(=O)OCOC(=O)C1N2C(=O)CC2S(=O)(=O)C1(C)C (stereo not given) | inactive
36 | CC(C)(C)C1CCC(CC2=C(O)c3ccccc3C(=O)C2=O)CC1 (stereo not given) | inactive
37 | CC(C)CCCCCCCCCCCCCCC(=O)O | inactive
38 | CCCCC(CC)COP(=O)(O)OCC(CC)CCCC (stereo not given) | inactive
39 | CCCN(CCC)c1c([N+](=O)[O-])cc(C(F)(F)F)c(N)c1[N+](=O)[O-] | 60.9 µM (active)
40 | CCCCC(CC)COC(=O)c1ccccc1C(=O)O (stereo not given) | inactive
